From PubChem BioAssay AID504465 (National Center for Advancing Translational Sciences (NCATS), 2011)
Hit rate of the full screen: of about 2,100 compounds, about 210 (10%) were called active. Another 53% or so got no clear call; they are omitted. Calls come from the whole dose curve; as a rule, active = well fitted inhibition curve with a large enough effect; inconclusive = small, poorly fitted or top-dose-only effect, or effect the other way; inactive = no such curve, though single readings can be large or run the other way. The list shows a part of the results.

Assay: IN Cell qHTS Assay for Inhibitors of the mTORC1 Signaling Pathway in MEF (Tsc2-/-, p53-/-) Cells: Sytravon; note: nearly all actives have a fitted effect of over 60% in size
Conditions: phospho-rpS6 immunofluorescence, 24 h; series mostly up to 38.3 µM; activity, negative = inhibition: at the top concentration
How it was run: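 Tsc2-/-, p53-/- MEFs (empty-vector) treated with compound 24 h at 37 degree Celsius, then fixed and stained for phospho-rpS6 Ser235/236 (Alexa-488) plus Hoechst. Reported as % positive cells, thresholds set against 7.5 nM rapamycin and DMSO wells.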
Potency is the fitted concentration of half-maximal effect.

activity, negative = inhibition, inactive:
COc1ccccc1CNS(=O)(=O)c1ccc(-c2cnc(C3CC3)o2)cc1 -5.26%
COc1ccccc1CNC(=O)CCCn1c(=O)c2ccccc2n(Cc2ccc(F)cc2)c1=O -2.57%
CCN(CC)c1nc2ccccc2nc1C(=O)Nc1ccc(C(C)=O)cc1 -4.22%
CCCc1cc(=O)oc2cc(C)c3c(-c4ccccc4)c(C)oc3c12 -1.83%
Cc1c(C(=O)OC2CCC(C)CC2)[nH]c2c1C(=O)CC(c1ccc(F)cc1)C2 (stereo unspecified) -18.9%
CCCNC(=O)c1ccc2c(c1)N=C(CCC)c1ccccc1S2 -25.5%
CCCNC(=O)C1CCN(Cc2cc3ccccc3n2Cc2ccccc2)CC1 -17.9%
Cc1ccc(NC(=O)c2cc(S(=O)(=O)N3CCCCCC3)ccc2F)cc1F 6.25%
COc1ccc(-n2ncc3c(NCCCOC(C)C)ncnc32)cc1 -3.87%
CCCCN(C)CCNC(=O)Cn1ncc2c3ccccc3n(CCC)c2c1=O -26.3%
CCCC(=O)C1=C(c2ccc(C)cc2)N(C(=O)CCC)n2cnnc2S1 -8.15%
CCOc1ccc(NC(=O)Cn2c(=O)cc(C)c3c(C)nn(C)c32)cc1 -14.9%
N#Cc1ccccc1S(=O)(=O)N1CCC(Oc2ccc(-n3cnnn3)cc2)CC1 -17.1%
COc1cccc(C(=O)Nc2ccccc2-c2nnc(-c3cccc(OC)c3)o2)c1 -24.5%
COc1ccc(C)cc1NC(=O)c1cc(S(=O)(=O)NC2CCCCCC2)ccc1F 6.25%
Cc1cc(C)cc(-n2c(SCC(N)=O)nc3c([nH]c4ccccc43)c2=O)c1 -14.5%
CCCS(=O)(=O)c1ncc(Cl)c(C(=O)Nc2scc(-c3ccccc3)c2C(=O)OCC)n1 -21.1%
COc1ccc(NC(=O)c2cc3c(=O)n(Cc4ccco4)ccc3nc2C)cc1 0.892%
N#Cc1ccc(-c2cccs2)nc1SCC(=O)Nc1cccc(C(F)(F)F)c1 -23.9%
COc1ccc(C(=O)N2CCc3cc(OC)c(OC)cc3C2COc2ccc3c(C)cc(=O)oc3c2)c(OC)c1 (stereo unspecified) -9.89%
CCOc1ccc(-c2cc(C(=O)N3CCN(c4cccc(C(F)(F)F)c4)CC3)c3ccccc3n2)cc1 6.25%
Cc1ccc(NC(=O)CCS(=O)(=O)c2ccc3nc(C)sc3c2)cc1 -26%
Cc1ccccc1C(=O)N1CCC(c2nc3ccccc3s2)CC1 -16.3%
COc1cccc(-n2ccnc2SCC(=O)Nc2nc3ccc(C)cc3s2)c1 -25%
CCOc1ccccc1NC(=O)c1c(NCc2cccs2)sc2c1CCC(C)C2 (stereo unspecified) 0%
CCCN1Cc2cccc(C(=O)Nc3ccc(OC)cc3OC)c2C1=O 13.5%
O=C(NCC1CCN(Cc2cccc(Cl)c2)CC1)Nc1ccc(F)c(Cl)c1 -100%
O=C(Nc1cc(Cl)ccc1Cl)c1cc(S(=O)(=O)NCCc2ccccc2)ccc1F 6.25%
Cc1ccc(OCC(=O)NCC2(N3CCN(C)CC3)CCCCC2)cc1C -20.2%
COc1cccc(CNC(=O)C2Cc3cc(S(=O)(=O)N4CCCCCC4)ccc3N2C(C)=O)c1 (stereo unspecified) 0%
CCOC(=O)c1c(NC(=O)c2ccc(S(=O)(=O)N3CCC(C)CC3)cc2)sc2c1CCN(C)C2 -15%
CCCN1C(=O)CN(C2CCCCCC2)C(=O)C1c1ccc(OCC)c(OC)c1 (stereo unspecified) 6.25%
Cc1ccc(S(=O)(=O)c2nnn3c2nc(NCc2cccs2)c2sccc23)cc1 -14.6%
COc1ccccc1C(=O)Nc1cccc(OCc2cc(=O)n3ccccc3n2)c1 -16.7%
COc1ccc(CNC(=O)c2cc(-c3ccc(Br)s3)nc3ccccc23)c(OC)c1 -13.5%
COc1ccc(S(=O)(=O)NC2(C(F)(F)F)NC(=O)N(CCc3ccc(OC)c(OC)c3)C2=O)cc1 (stereo unspecified) -12.2%
CCOC(=O)c1c(C)oc2ncnc(Nc3cc(Cl)ccc3OC)c12 -1.76%
Cc1cccc(NC(=O)c2oc3ccc(S(=O)(=O)N4CCC5(CC4)OCCO5)cc3c2C)c1C 6.25%
CSc1ccc(CCNC(=O)CCn2c(=O)c3cccn3c3ccc(F)cc32)cc1 -19.8%
COc1cccc(Nc2sc(C(=O)c3ccc(F)cc3)c(N)c2C(=O)NCc2ccc(C)cc2)c1 0%
Cc1ccc2[nH]cc(C(c3ccccc3)c3ccc(Cl)s3)c2c1 (stereo unspecified) 11.2%
Cc1ccc(NC(=O)C(Cc2c[nH]c3ccccc23)NC(=O)OC(C)(C)C)c(C)c1 (stereo unspecified) 30.2%
O=C1CC(c2c(F)cccc2Cl)c2c(ccc3ccccc23)N1 (stereo unspecified) 2%
Cc1ccc(Cl)cc1NC(=O)CCn1cnc2ccccc2c1=O -0.138%
CCC(C)NC(=O)CCCn1c(=O)c2cccn2c2ccccc21 (stereo unspecified) -18.8%
COc1ccc(Cl)cc1NC(=O)c1c(NCc2ccc(C)o2)sc2c1CCC(C)C2 (stereo unspecified) 0%

Potency, active:
CCN1CCN(CCCNC(=O)c2cc3c(s2)-c2c(C)cccc2OC3)CC1 14.7 µM
Cc1cccc(NC(=O)c2nc(S(C)(=O)=O)ncc2Cl)c1 2.61 µM
CS(=O)(=O)N(CC(=O)NCCc1ccccc1)c1cc(C(F)(F)F)ccc1Cl 8.26 µM
COc1ccc(Nc2nnc(-c3ccc(C)c(S(=O)(=O)N4CCN(C)CC4)c3)c3ccccc23)cc1 16.5 µM
CCOc1ccc(C2CC(=O)c3c([nH]c(C(=O)OCc4ccccc4)c3C)C2)cc1 (stereo unspecified) 16.5 µM
CCCN1CCN(CCCNC(=O)c2cc3c(s2)-c2c(C)cccc2OC3)CC1 18.5 µM
COc1ccc(NC(=O)c2nc(S(=O)(=O)Cc3ccc(C)cc3)ncc2Cl)cc1 2.61 µM
CCCCC1CCC(C(=O)N2CC(=O)Nc3ccc(F)cc3C2c2ccc(F)cc2)CC1 (stereo unspecified) 16.5 µM
Cc1cc(C)c(NC(=O)Cn2c(=O)n(Cc3ccc(C(=O)NCc4ccc5c(c4)OCO5)cc3)c(=O)c3ccccc32)c(C)c1 4.14 µM
COc1cccc(-c2ccc3c(N)c(C(=O)c4ccc(Cl)cc4)sc3n2)c1 10.4 µM
